Measurements published in PubChem BioAssay AID602145 (NMMLSC, 2011).
Unmarked numbers belong to inactive results.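 The calls were made as follows: active = half-maximal potency of 10 µM or stronger, response changing by 30% or more across doses, valid fit; inactive = the rest.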

Assay: GST-GSH bead binding interference, SAR follow-up, counter-screen for Rab7 GTPase inhibitor project, biochemical, flow cytometry beads, round 2 (AID 602145)
Details: GST-GFP binding to GSH beads; series mostly up to 100 µM; percent response (binding retained): at the top concentration

| Structure (SMILES) | percent response (binding retained) [%] |
| --- | --- |
| CC1(C)Cc2c(sc(NC(=S)NC(=O)C3CCCCC3)c2C(=O)O)CO1 | 90.5 |
| CCC1(C)Cc2c(sc(NC(=S)NC(=O)c3ccccc3)c2C(=O)O)CO1 (configuration not stated) | 93.9 |
| Cc1ccc(C(=O)NC(=S)Nc2sc3c(c2C(=O)O)CC(C)(C)OC3)cc1 | 95.8 |
| Cc1ccccc1C(=O)NC(=S)Nc1sc2c(c1C(=O)O)CC(C)(C)OC2 | 99.8 |
| CC1(C)Cc2c(sc(NC(=S)NC(=O)c3ccco3)c2C(=O)O)CO1 | 90 |
| CC1(C)Cc2c(sc(NC(=S)NC(=O)c3cccs3)c2C(=O)O)CO1 | 90.7 |
| CC(C)(C)C1Cc2c(sc(NC(=S)NC(=O)c3ccccc3)c2C(=O)O)CO1 (configuration not stated) | 92.7 |
| COc1ccccc1C(=O)NC(=S)Nc1sc2c(c1C(=O)O)CC(C)(C)OC2 | 97.3 |
| Cc1cccc(C(=O)NC(=S)Nc2sc3c(c2C(=O)O)CC(C)(C)OC3)c1 | 99.6 |
| CC1(C)Cc2c(sc(NC(=S)NC(=O)c3ccc(F)cc3)c2C(=O)O)CO1 | 93.4 |
| O=C(NC(=S)Nc1sc2c(c1C(=O)O)CCOC2)c1ccccc1 | 89.5 |
| O=C(NC(=S)Nc1sc2c(c1C(=O)O)CC1(CCCC1)OC2)c1ccccc1 | 100 |
